# ± gives the standard deviation of the averaged measurements. Over roughly 33,000 sequences, “E-score (dimensionless, -0.5 to 0.5)” has its median near -0.049; the highest 2% begin near 0.37. What follows is part of a selection rich in the highest values, with near analogues and random picks from the rest.
# Test system: T1, PmTbr T-box DNA-binding domain (GST fusion)
# T1 sequence: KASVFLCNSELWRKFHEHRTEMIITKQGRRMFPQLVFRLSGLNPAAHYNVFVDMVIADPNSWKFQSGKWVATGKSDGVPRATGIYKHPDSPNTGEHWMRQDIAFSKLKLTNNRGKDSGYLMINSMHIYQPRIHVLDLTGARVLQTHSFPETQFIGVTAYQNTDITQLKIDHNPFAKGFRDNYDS
# Experiment: PBM E-score of 8-mer (E-score (dimensionless, -0.5 to 0.5)); Tbr is Tbrain of the sea star Patiria miniata (Pm) or the sea urchin Strongylocentrotus purpuratus (Sp); higher = stronger binding preference
# Conditions: the construct has about 5 more residues each side
# Experimental: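 Universal protein-binding microarray (Agilent AMADID 016060, 60-bp probes with a 35-bp variable region) incubated with 200 nM GST-fused Patiria miniata Tbr T-box DNA-binding domain (residues 272-466) in PBS pH 7.5. Scored for every ungapped 8-mer (given with its reverse complement) by the Universal PBM Analysis Suite as E-score (modified Wilcoxon-Mann-Whitney enrichment, range -0.5 to 0.5; >0.45 counts as bound) and Z-score of median probe intensity. Two replicate arrays (datasets 1 and 2).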
row,Sequence,PBM E-score of 8-mer
1,ACGATGTG,0.25 ± 0.067
2,CAGAAGTA,-0.223 ± 0.0053
3,GAGTCTAC,-0.282 ± 0.068
4,AGGGATAC,-0.319 ± 0.026
5,CACCTCGG,0.426 ± 0.015
6,AACCTAGC,0.088 ± 0.041
7,AGTGACAA,0.4196 ± 0.0018
8,GCTAGCAC,0.33 ± 0.0063
9,GAGTGTGC,0.2606 ± 0.00088
10,GGTTGACA,0.3518 ± 0.0019
11,AGAGTTGA,0.0684 ± 0.016
12,TTGCGAAA,0.349 ± 0.034
13,ACTCTTAT,-0.0869 ± 0.047
14,AGTGCCAG,0.2664 ± 0.0016
15,GCTTCACA,0.301 ± 0.014
16,CTGGCACC,0.411 ± 0.018
17,CGTGCCAC,0.274 ± 0.03
18,ACACCTGC,0.461 ± 0.017
19,CCTCGATC,0.0184 ± 0.014
20,CTGTTAAA,0.23 ± 0.015
21,CTGAAACC,-0.0317 ± 0.0024
22,AGGTTATG,0.0583 ± 0.03
23,CAGTGGAG,-0.068 ± 0.012
24,GATTTGGC,0.249 ± 0.01
25,AACACATT,0.389 ± 0.028

row,Sequence,PBM E-score of 8-mer
1,AGACCTGA,-0.102 ± 0.055
2,AAAAGTGT,0.413 ± 0.015
3,ATGGGTAC,-0.173 ± 0.035
4,ACTGAACG,-0.315 ± 0.091
5,TCCTGCCA,0.183 ± 0.019
6,GGCTCGCA,0.136 ± 0.053
7,CCCACGCC,0.08239 ± 0.00072
8,ACTAACAC,0.412 ± 0.007
9,ACACCTTC,0.479 ± 0.00068
10,AGCCTAGC,-0.00521 ± 0.12
11,ACACTCCG,0.3818 ± 0.0019
12,GCCACTAA,0.153 ± 0.019
13,CTTCGCCC,-0.0791 ± 0.096
14,GACTGCGC,-0.107 ± 0.044
15,ACACGTTC,0.337 ± 0.013
16,ATTCACGA,0.29 ± 0.0094
17,GTCGCCAA,0.288 ± 0.038
18,GACTACCA,-0.0358 ± 0.082
19,TAGTGGGA,-0.0944 ± 0.019
20,ATTAACAG,0.143 ± 0.048
21,AGCGCGTG,0.27 ± 0.025
22,CGATCCAG,-0.0702 ± 0.018
23,ATAACAAA,-0.00818 ± 0.13
24,CTGTTCTC,0.0542 ± 0.017
25,ATCGCTTC,0.0264 ± 0.017

row,Sequence,PBM E-score of 8-mer
1,CTGAGAAC,-0.052 ± 0.016
2,AGACGTAA,-0.2 ± 0.092
3,CAGCACCA,0.0936 ± 0.032
4,GTTGATCA,0.0616 ± 0.0014
5,AGTGTTGC,0.3558 ± 0.0028
6,GCACCTAC,0.382 ± 0.0042
7,ATTTTTGA,-0.289 ± 0.044
8,CGCTTCAG,-0.0405 ± 0.068
9,GACAAGGC,0.101 ± 0.025
10,CGCTAACG,0.3714 ± 0.0037
11,GGGACACC,0.216 ± 0.077
12,AGGCGCGC,0.152 ± 0.021
13,TGTGCGAA,0.448 ± 0.0066
14,AAACCCGG,-0.207 ± 0.0074
15,CTGGCGAC,0.124 ± 0.059
16,GGGTGGCA,0.322 ± 0.024
17,ACACCTGG,0.466 ± 0.0053
18,GAAGATCC,-0.101 ± 0.034
19,GGGTTGAA,-0.0332 ± 0.073
20,AACCTTGC,0.060455 ± 2.1e-05
21,AACTTCGA,0.0686 ± 0.023
22,AGGTCACA,0.27 ± 0.017
23,AGGCGTTG,0.369 ± 0.0053
24,GCTCGCAC,0.42 ± 0.025
25,CTGACCAC,0.0865 ± 0.013

row,Sequence,PBM E-score of 8-mer
1,ATTAAGTA,-0.154 ± 0.096
2,AAGGAGGC,-0.181 ± 0.009
3,TCAAATCA,-0.159 ± 0.042
4,GGAACTCC,-0.22 ± 0.083
5,CACACATC,0.381 ± 0.035
6,AGTGTTAG,0.407 ± 0.014
7,CTTAACAC,0.434 ± 0.013
8,GCACCTGA,0.391 ± 0.024
9,GAGGCGCC,0.269 ± 0.018
10,CTGTCGAA,0.125 ± 0.0096
11,CCACATCC,-0.102 ± 0.032
12,CAAGTGGG,0.211 ± 0.016
13,ATTGTCGC,0.292 ± 0.024
14,ATCACACC,0.4877 ± 0.0026
15,AGAAGGTC,-0.315 ± 0.034
16,GGAGGTGA,0.4036 ± 0.0026
17,TTAGCAAA,0.173 ± 0.064
18,AACCTGCC,-0.0169 ± 0.035
19,AAAGCGTG,0.2812 ± 0.0023
20,ACTTGTTA,0.372 ± 0.044
21,GAGAGATA,-0.0805 ± 0.045
22,CGACACGA,0.183 ± 0.071
23,CCTAATAG,-0.122 ± 0.052
24,GTGTCAAA,0.448 ± 0.0094
25,CCAACAAC,0.0262 ± 0.0053

row,Sequence,PBM E-score of 8-mer
1,CTTCTATA,-0.287 ± 0.067
2,ACTGACAA,0.166 ± 0.009
3,GGACTTGA,-0.145 ± 0.015
4,AAGTGTAA,0.381 ± 0.05
5,CCGTGAAC,0.257 ± 0.04
6,AGAAGTCC,0.0869 ± 0.022
7,CTGTGGAC,-0.104 ± 0.0043
8,GGTGTCGA,0.461 ± 0.0086
9,ACACTTCC,0.428 ± 0.016
10,ATGTGCCG,0.0963 ± 0.036
11,GGCGCGCA,0.0945 ± 0.0047
12,GGGTGCCA,0.426 ± 0.011
13,CCGCCCCA,-0.155 ± 0.064
14,ATTAACAC,0.449 ± 0.0075
15,CAAACCCC,-0.155 ± 0.069
16,AGAGCCAC,-0.0799 ± 0.014
17,GGGCGAGA,0.194 ± 0.052
18,ACTCACTA,0.144 ± 0.02
19,ACTTGTTG,0.332 ± 0.018
20,GCGCGACA,0.36 ± 0.023
21,CGGCAGAG,0.00638 ± 0.076
22,TTGCTAAA,0.241 ± 0.078
23,CTCACACA,0.41 ± 0.0079
24,GAAACCGA,-0.0132 ± 0.073
25,TACTTAAA,-0.246 ± 0.057

row,Sequence,PBM E-score of 8-mer
1,ACACTCCT,0.228 ± 0.019
2,GGTGGCAA,0.3882 ± 0.0017
3,ATCAGTGG,-0.0659 ± 0.059
4,GCCTACCA,0.015 ± 0.093
5,AAAAGCTT,-0.0359 ± 0.065
6,CGGCTGAG,-0.1 ± 0.073
7,GATAACAA,0.212 ± 0.042
8,CAGTTCAC,0.226 ± 0.023
9,ACACGTTG,0.374 ± 0.0049
10,AACGGGGT,-0.136 ± 0.084
11,AGGTGGCG,0.412 ± 0.023
12,ACCCTTGC,0.0156 ± 0.051
13,CTAGATTC,0.139 ± 0.039
14,CCTTGTAA,-0.0975 ± 0.037
15,CCAGTTCA,-0.052 ± 0.044
16,ATGTCGAA,-0.0919 ± 0.073
17,ATTTCGCC,-0.0762 ± 0.14
18,GCTACAGC,-0.2 ± 0.12
19,ATCACCCA,0.276 ± 0.021
20,AGTTAGCA,0.32 ± 0.023
21,AAAGTGAA,-0.00138 ± 0.15
22,CTCTCACC,0.383 ± 0.0077
23,CTCTCTGA,-0.253 ± 0.021
24,TCGAAGCA,-0.141 ± 0.0046
25,CAAGGTTC,0.0603 ± 0.055

row,Sequence,PBM E-score of 8-mer
1,CGTGCTAA,0.378 ± 0.021
2,CCACACCC,0.395 ± 0.028
3,TCGGACAA,-0.0104 ± 0.018
4,ATGTGAGC,0.0849 ± 0.0062
5,AAAGTCCG,-0.00454 ± 0.029
6,CACCTCGA,0.4483 ± 0.002
7,ACTCAAAT,-0.125 ± 0.039
8,CCTCTTAG,-0.103 ± 0.0023
9,ACCAACGA,0.0332 ± 0.14
10,ACTTGTAA,0.0472 ± 0.082
11,CACACCGA,0.193 ± 0.0051
12,ATAGTGTA,0.0192 ± 0.0016
13,CTAGTCAC,0.0813 ± 0.05
14,CCCCTCGG,-0.194 ± 0.016
15,AGGCGCGA,0.463 ± 0.0056
16,CTTCACAA,0.225 ± 0.058
17,AGGCGTTA,0.4486 ± 0.0021
18,GGTGCGTA,0.2616 ± 0.00075
19,CGGCGCTA,0.239 ± 0.033
20,ACAAGTGA,0.277 ± 0.034
21,AAAGACTC,-0.156 ± 0.018
22,AACACAGC,0.0601 ± 0.048

# Source: the supplement of paper PMC4166925
